Here are results for eleven sequences from publication PMC11006913.

Holding throughout (assay): PBM; 200 nM protein, PBS
What all share (settings): dsDNA, one strand shown

Test [1] addresses HOXC10 (Homo sapiens, UniProt Q9NYD6 254-340).
Test [2] deals with HOXC10 (Homo sapiens, UniProt Q9NYD6 254-340, K271E).
A further test concerns the target T1, NKX2-6 (Homo sapiens, UniProt A6NCS4 118-204, R150C).
T1 sequence: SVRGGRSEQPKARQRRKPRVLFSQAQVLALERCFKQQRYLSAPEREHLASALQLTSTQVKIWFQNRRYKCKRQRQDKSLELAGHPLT

The target in test [3] is T2, PAX4 (Homo sapiens, UniProt O43316 9-242, R200K).
T2 sequence: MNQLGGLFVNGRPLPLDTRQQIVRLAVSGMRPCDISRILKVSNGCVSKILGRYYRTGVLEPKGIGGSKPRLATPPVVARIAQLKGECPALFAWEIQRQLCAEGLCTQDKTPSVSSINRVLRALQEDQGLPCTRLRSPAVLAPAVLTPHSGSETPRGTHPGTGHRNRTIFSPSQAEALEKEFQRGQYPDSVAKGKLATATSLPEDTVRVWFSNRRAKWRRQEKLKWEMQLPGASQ

Test [4] concerns the target T3, PAX4 (Homo sapiens, UniProt O43316 9-242).
T3 sequence: T2 sequence with K192R

Test [5] concerns the target T4, PAX4 (Homo sapiens, UniProt O43316 9-242, R200Q).
T4 sequence: T2 sequence with K192Q

Test [6] has as its target T5, PAX4 (Homo sapiens, UniProt O43316 9-242, R227W).
T5 sequence: T2 sequence with K192R, R219W

The target of test [7] is PRRX1 (Homo sapiens, UniProt P54821 80-166, F113S).
Sequence of PRRX1 (Homo sapiens, UniProt P54821 80-166, F113S) (P54821 80-166 F113S): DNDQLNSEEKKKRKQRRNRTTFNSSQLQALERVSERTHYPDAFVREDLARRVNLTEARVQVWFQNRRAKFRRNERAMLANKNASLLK
Test [8] addresses PRRX1 (Homo sapiens, UniProt P54821 80-166).
The target in a further test is PITX2 (Homo sapiens, UniProt Q99697 72-157).

Substitutions are numbered along the chain they refer to.

Sequence of PRRX1 (Homo sapiens, UniProt P54821 80-166) (P54821 80-166): as the sequence (P54821 80-166 F113S) above, with S34F counted along it
Sequence of HOXC10 (Homo sapiens, UniProt Q9NYD6 254-340, K271E) (Q9NYD6 254-340 K271E): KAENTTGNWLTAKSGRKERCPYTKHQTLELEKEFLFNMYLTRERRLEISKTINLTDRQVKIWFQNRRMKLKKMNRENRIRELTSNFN
Sequence of HOXC10 (Homo sapiens, UniProt Q9NYD6 254-340) (Q9NYD6 254-340): as the sequence (Q9NYD6 254-340 K271E) above, with E18K counted along it

On to CCCCGGGG, for which the binding signal with HOXC10 [1] was 9.9 upbm affinity estimate (log intensity, higher = more binding, comparable within an allelic series); with HOXC10 [2], 9.91 upbm affinity estimate (log intensity, higher = more binding, comparable within an allelic series).
Regarding CCCGGGAC, the binding signal in the test with NKX2-6 is 9.29 upbm affinity estimate (log intensity, higher = more binding, comparable within an allelic series).
Regarding GGGGGCAA, the binding signal with PAX4 [3] was 9.18 upbm affinity estimate (log intensity, higher = more binding, comparable within an allelic series); in the test with PAX4 [4], 9.24 upbm affinity estimate (log intensity, higher = more binding, comparable within an allelic series); in the test with PAX4 [5], 9.19 upbm affinity estimate (log intensity, higher = more binding, comparable within an allelic series); in the test with PAX4 [6] it was 9.17 upbm affinity estimate (log intensity, higher = more binding, comparable within an allelic series).
For the sequence CAGCGCCG, the binding signal was 9.95 upbm affinity estimate (log intensity, higher = more binding, comparable within an allelic series) with HOXC10 [1]; 9.2 upbm affinity estimate (log intensity, higher = more binding, comparable within an allelic series) with PAX4 [3]; 9.2 upbm affinity estimate (log intensity, higher = more binding, comparable within an allelic series) in the test with PAX4 [4]; 9.39 upbm affinity estimate (log intensity, higher = more binding, comparable within an allelic series) in the test with NKX2-6; 9.26 upbm affinity estimate (log intensity, higher = more binding, comparable within an allelic series) with PAX4 [5]; 9.93 upbm affinity estimate (log intensity, higher = more binding, comparable within an allelic series) in the test with HOXC10 [2]. Moreover, in the test with PAX4 [6], the binding signal is 9.19 upbm affinity estimate (log intensity, higher = more binding, comparable within an allelic series).
In the case of CTCCGCCC, the binding signal with PAX4 [3] is 9.45 upbm affinity estimate (log intensity, higher = more binding, comparable within an allelic series); with PAX4 [4], 9.46 upbm affinity estimate (log intensity, higher = more binding, comparable within an allelic series); with PAX4 [5], 9.44 upbm affinity estimate (log intensity, higher = more binding, comparable within an allelic series); with PAX4 [6], 9.35 upbm affinity estimate (log intensity, higher = more binding, comparable within an allelic series).
Turning to CCCTCGGC, the binding signal was 9.22 upbm affinity estimate (log intensity, higher = more binding, comparable within an allelic series) with PRRX1 [7] and 9.48 upbm affinity estimate (log intensity, higher = more binding, comparable within an allelic series) in the test with PRRX1 [8].
With CGGGCCCC, the binding signal in the test with PRRX1 [7] was 9.02 upbm affinity estimate (log intensity, higher = more binding, comparable within an allelic series); with PRRX1 [8] it was 9.32 upbm affinity estimate (log intensity, higher = more binding, comparable within an allelic series).
As to CGGCCTGC, in the test with PITX2, the binding signal was 7.72 upbm affinity estimate (log intensity, higher = more binding, comparable within an allelic series).
For the sequence CGGGAAGC, the binding signal with PRRX1 [7] is 9.35 upbm affinity estimate (log intensity, higher = more binding, comparable within an allelic series); with PRRX1 [8] it was 9.64 upbm affinity estimate (log intensity, higher = more binding, comparable within an allelic series).
CCCAGCCG: in the test with PITX2, the binding signal was 8.01 upbm affinity estimate (log intensity, higher = more binding, comparable within an allelic series).
On the same count and under the same terms, the figure for GCGCTGCC is 8 upbm affinity estimate (log intensity, higher = more binding, comparable within an allelic series).
